Shown are actives, neighbours in structure and some others; about 3.5% of the full set was active somewhere.
Rv3671c protease: inhibits the M. tuberculosis serine protease Rv3671c; P9WHR9; inhibition, % at 5.96 µM; hit rate 0.048% among 320,000; AID 2606; in the data active means inhibition above about 38%;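 further: extracellular domain of Rv3671c used as enzyme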
Mtb UGM inh: inhibitors of M. tuberculosis UDP-galactopyranose mutase | purified UGM, fluorescence polarization probe displacement | hit rate 0.06% among 320,000 | AID 504406 | inhibition, % at 10 µM; in the data active means inhibition above about 10%, passing the limit was not always enough
Target sequence (P9WIQ1 whole entry, looked up): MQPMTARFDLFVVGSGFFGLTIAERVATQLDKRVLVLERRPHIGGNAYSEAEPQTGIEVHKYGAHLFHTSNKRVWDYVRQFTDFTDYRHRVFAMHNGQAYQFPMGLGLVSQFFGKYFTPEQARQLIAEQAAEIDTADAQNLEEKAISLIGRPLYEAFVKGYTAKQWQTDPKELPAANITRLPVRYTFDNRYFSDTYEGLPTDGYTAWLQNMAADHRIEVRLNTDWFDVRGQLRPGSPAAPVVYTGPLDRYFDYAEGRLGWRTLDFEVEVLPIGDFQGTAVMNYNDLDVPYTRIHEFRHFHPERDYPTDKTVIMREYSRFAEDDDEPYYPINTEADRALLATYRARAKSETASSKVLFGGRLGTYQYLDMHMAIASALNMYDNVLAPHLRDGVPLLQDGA
Mtb FBA inh: inhibitors of M. tuberculosis fructose-bisphosphate aldolase; hit rate 2.3% among 360,000; AID 588726; P9WQA3; inhibition, % at 1 µM; purified M. tuberculosis FBA, fluorescence read-out; in the data active means inhibition above about 27%
GDH-TPI inh: counter-screen for M. tuberculosis FBA inhibitors: GDH-TPI coupled enzymes. hit rate 1.2% among 360,000. inhibition, % at 4.8 µM. AID 588335. GDH-TPI coupled enzyme counterscreen, NADH absorbance; in the data active means inhibition above about 30%
Of the large screens only hits and unclear results are named; the others gave an inactive call.

O=C(CSc1nnnn1-c1ccccc1)c1ccc(O)cc1O	GDH-TPI inh 42
COc1ccc2cc3cc(C(=O)NCCN4CCN(Cc5ccccc5)CC4)oc3nc2c1	Mtb FBA inh active
COc1ccc(C(=O)NCc2ccc(Cl)c(Cl)c2)cc1OC	none
O=C(NC(=S)NNC(=O)c1ccccc1O)c1ccco1	GDH-TPI inh 31
O=C(O)CCC(=O)Nc1ccc(-c2nc3ccc(C(=O)c4ccccc4)cc3[nH]2)cc1	GDH-TPI inh 38
COc1ccccc1/C=N/NC(=S)Nc1cccnc1	none
O=[N+]([O-])c1ccc(O)c(C=NNc2ccc(S(=O)(=O)O)cc2)c1	GDH-TPI inh 52 (no result: Rv3671c protease, Mtb UGM inh)
COc1ccc(NC(=O)CSc2nnc(NC(=O)C3CC3)s2)cc1OC	none
O=c1c2ccccc2oc2c1ccc1ccccc12	Mtb FBA inh 36 (no result: Rv3671c protease, Mtb UGM inh)
Cc1ccc(/C=N/n2c(-c3ccccc3)n[nH]c2=S)cc1	none
Cc1nc(N2CCN(C(=O)c3ccc(Cl)cc3)CC2)c(C#N)c2c1COC(C)(C)C2	Mtb FBA inh 38
CCCOc1ccc(NC(=O)C2CC(=O)N/C(=N/N=C(C)/C=C/c3ccc(N(C)C)cc3)S2)cc1 (centres undefined)	GDH-TPI inh 32.2
COC(=O)C1=CN(CCCN2CCCC2=O)C=C(C(=O)OC)C1c1ccccc1C(F)(F)F	Mtb FBA inh 123
CC1(C(=O)NS(=O)(=O)c2ccc(Br)cc2)CCN1C(=O)C1(c2ccccc2)CC1 (centres undefined)	none (no result: Rv3671c protease, Mtb UGM inh)
COc1ccc(CCCNC(=O)C2(C)Cc3c(-c4ccc5c(c4)OCO5)ccnc3O2)cc1 (centres undefined)	none (no result: Rv3671c protease, Mtb UGM inh)
CCN(CC)S(=O)(=O)c1ccc(N/N=C/c2ccc(O)cc2O)nc1	GDH-TPI inh 40
Cn1cnc(S(=O)(=O)Nc2ccc(Cl)c(C(F)(F)F)c2)c1	none
COc1ccc(/C=N/NC(=O)c2cccnc2)c(C(=O)O)c1OC	GDH-TPI inh 31.6
CC(=O)OC[C@H]1O[C@@H](Oc2cc(O)cc3oc(-c4ccc(O)cc4)cc(=O)c23)[C@H](O[C@@H]2O[C@@H](C)[C@H](O)[C@@H](O)[C@H]2O)[C@@H](O)[C@@H]1O	GDH-TPI inh 33
Cc1ccccc1-n1c(O)c(/C=N/NC(=O)c2ccccc2O)c(=O)[nH]c1=S	GDH-TPI inh 31
Cc1ccc(-n2nnnc2CNC(=O)c2ccc3c(c2)OCO3)cc1C	none
COc1cc(C2C=C(c3cccs3)Nc3ncnn32)cc(OC)c1OC (centres undefined)	GDH-TPI inh 41 (no result: Rv3671c protease, Mtb UGM inh)
CCCCNc1c(-c2cccc(SC(C)CC)c2)nc2ccc(Cl)cn12 (centres undefined)	none
COc1ccccc1-c1cc2c(c3c1ccn3C)C1CCC2C1 (centres undefined)	none (no result: Rv3671c protease, Mtb UGM inh, GDH-TPI inh)
CCOCCCn1c(=NC(C)=O)c(C#N)cc2c(=O)n3ccccc3nc21	Mtb FBA inh active
COc1ccc(CCNC(=O)COc2ncnc3cc([N+](=O)[O-])ccc23)cc1	none
COc1ccc(NC(=O)CSCc2cc(=O)n3cc(C)sc3n2)cc1	none
CC(=O)OC1=Cc2c(ccc3ccc(=O)oc23)OC1(C)C	none
Cc1ccccc1OCC(=O)OCC(=O)Nc1cc(S(=O)(=O)N2CCCCC2)ccc1Cl	none
N#CCCN1CCN(C(=S)c2ccc(-c3ccc(Cl)c(Cl)c3)o2)CC1	none
Cc1cc(=O)oc2cc(NC(=S)NCc3ccccn3)ccc12	none
CCOC(=O)Cc1csc(NS(=O)(=O)c2ccc([N+](=O)[O-])cc2)n1	none
CCNNC(=O)C(O)(Cc1ccccc1)Cc1ccccc1	none
O=C(NCC(=O)N(Cc1cccs1)C(C(=O)NC1CCCCC1)c1ccncc1)c1ccco1 (centres undefined)	none
Cc1c(O)ccc2c(CC(=O)N[C@@H](Cc3ccccc3)C(=O)O)cc(=O)oc12	Mtb FBA inh 164.8 (no result: Rv3671c protease)
Cc1nnc(NC(=O)c2cc3ccccc3o2)s1	none
CCC(N=c1cc(-c2ccc(OC)cc2)oc2ccc(C)cc12)C(=O)O (centres undefined)	Mtb FBA inh active, GDH-TPI inh 31.1
O=C(CSc1nc(-c2ccccc2)cc(C(F)(F)F)n1)NCc1ccco1	none
Cc1nn2cc(-c3ccc(Cl)cc3)cnc2c1Cl	none
CCOC(=O)N1CCC(NC(=O)c2cc(-c3ccc(OC)cc3)nc3ccccc23)CC1	none
Cc1ccc(C(=O)Nc2ccc([N+](=O)[O-])cn2)o1	GDH-TPI inh 40.0
Cc1cc(-c2ccco2)c(C#N)c2nc3ccccc3n12	GDH-TPI inh 31
Cc1ccc(-c2cn3cccnc3n2)cc1NC(=O)c1cccs1	Mtb FBA inh active
Cc1cc(C)nc(SCC(=O)c2ccc(O)cc2O)n1	GDH-TPI inh 50
COC(=O)c1ccc(-c2nc3ccccc3[nH]2)cc1	Mtb FBA inh active
c1ccc(-c2nc3ccccc3[nH]2)cc1	none
Cc1nc(NS(=O)(=O)c2ccccc2)sc1C(=O)N/N=C/c1ccccc1	GDH-TPI inh 47
NC(CCc1ccccc1)c1csc(NC(=O)NCC2CCCCC2)n1 (centres undefined)	none (no result: Rv3671c protease, Mtb UGM inh)
COc1cccc(-c2cc3c(=O)n(-c4ccccc4)c(=S)[nH]c3s2)c1	GDH-TPI inh 38
C[C@@H]1C(c2cccc(Cl)c2)=NN(c2ccccc2)[C@H]1C(=O)N1CCOC1=O	none (no result: Rv3671c protease, Mtb UGM inh)
Cc1cccc(C)c1NC(=O)CN(C)C(=O)c1ccc(OCc2ccccc2)cc1	none (no result: Rv3671c protease, Mtb UGM inh)
O=C(CSc1nnnn1-c1ccccc1)CSc1nnnn1-c1ccccc1	none
COc1cc2c(cc1OC)-c1c(OC)c(OC)cc3c1[C@H](C2)N(C)CC3	none
COc1ccccc1CNC(=O)COc1cc2c(c3oc(=O)cc(C)c13)CCC(C)(C)O2	Mtb FBA inh 188.8
CSc1cccc(N2CC(C(=O)N3CCN(S(=O)(=O)c4ccccc4Cl)CC3)CC2=O)c1 (centres undefined)	none
N#Cc1c(-c2ccccc2)cc2nc3ccccc3n2c1N	Mtb FBA inh 147
CN1C(=O)C2C(c3ccc(N(C)C)cc3)=NN(Cc3ccccc3)C2C1=O (centres undefined)	GDH-TPI inh 44
CC(C)C1Oc2cc3oc(=O)ccc3cc2C1=O (centres undefined)	Mtb FBA inh 115
COc1ccc(-c2cc(C(=O)O)c3c(C)nn(-c4ccccn4)c3n2)cc1	none (no result: Mtb UGM inh, Mtb FBA inh, GDH-TPI inh)
COc1ccc(-c2nonc2NC(=O)c2ccco2)cc1OC	none
NS(=O)(=O)c1ccc(NC(=O)c2cc(-c3cccs3)nc3ccccc23)cc1	none
O=C(COc1ccc2ccccc2c1)Nc1ccc(Br)cc1C(=O)O	none
COc1ccc2c(CN3CCOCC3)cc(=O)oc2c1	none (no result: Rv3671c protease, Mtb UGM inh, GDH-TPI inh)
CCCCNc1c(-c2ccc(SC3CCCCC3)cc2)nc2ccccn12	Mtb FBA inh 50
Cc1cccc2cc(-c3nc4ccc(C(=O)O)cc4[nH]3)c(=O)oc12	Mtb FBA inh 34.2, GDH-TPI inh 31.0
COc1cc(-c2coc3c(C(=O)NC4CCCCC4)cccc23)ccc1O	none (no result: Rv3671c protease, Mtb UGM inh)
Nc1ccc(C(=O)Nc2ccc3nc(-c4cccnc4)[nH]c3c2)cc1	GDH-TPI inh 37
CCOCCCN(C(=O)c1snc(C(N)=O)c1N)C(C(=O)NC1CCCC1)c1ccc(OC)cc1 (centres undefined)	none
O=c1[nH]c(/C=C/c2cccc([N+](=O)[O-])c2)c([N+](=O)[O-])c(=O)[nH]1	none
COCCOC(=O)C1=C(C)NC(=O)NC1c1c(Cl)nc2ccccn2c1=O (centres undefined)	GDH-TPI inh 31
